Measured values as given in PubChem BioAssay (NCATS).
Inconclusive results are not listed. Active and inactive are the calls of the source. The call rests on the fitted dose curve.

Target: Atrial natriuretic peptide receptor 1 (Homo sapiens) (UniProt P16066)
Assay: Natriuretic polypeptide receptor (hNpr1) antagonism - Pilot CMLD screen (AID 1347052);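 further: HEK293 cells with hNpr1 stimulated by hNppA peptide at 0.1 nM; cGMP level read as GloSensor luciferase luminescence after agonist stimulation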
Conditions: HEK293 hNpr1 GloSensor cGMP luminescence, ANP-stimulated; series mostly up to 9.22 µM

Chain of Atrial natriuretic peptide receptor 1 (Homo sapiens) (P16066 whole entry, looked up): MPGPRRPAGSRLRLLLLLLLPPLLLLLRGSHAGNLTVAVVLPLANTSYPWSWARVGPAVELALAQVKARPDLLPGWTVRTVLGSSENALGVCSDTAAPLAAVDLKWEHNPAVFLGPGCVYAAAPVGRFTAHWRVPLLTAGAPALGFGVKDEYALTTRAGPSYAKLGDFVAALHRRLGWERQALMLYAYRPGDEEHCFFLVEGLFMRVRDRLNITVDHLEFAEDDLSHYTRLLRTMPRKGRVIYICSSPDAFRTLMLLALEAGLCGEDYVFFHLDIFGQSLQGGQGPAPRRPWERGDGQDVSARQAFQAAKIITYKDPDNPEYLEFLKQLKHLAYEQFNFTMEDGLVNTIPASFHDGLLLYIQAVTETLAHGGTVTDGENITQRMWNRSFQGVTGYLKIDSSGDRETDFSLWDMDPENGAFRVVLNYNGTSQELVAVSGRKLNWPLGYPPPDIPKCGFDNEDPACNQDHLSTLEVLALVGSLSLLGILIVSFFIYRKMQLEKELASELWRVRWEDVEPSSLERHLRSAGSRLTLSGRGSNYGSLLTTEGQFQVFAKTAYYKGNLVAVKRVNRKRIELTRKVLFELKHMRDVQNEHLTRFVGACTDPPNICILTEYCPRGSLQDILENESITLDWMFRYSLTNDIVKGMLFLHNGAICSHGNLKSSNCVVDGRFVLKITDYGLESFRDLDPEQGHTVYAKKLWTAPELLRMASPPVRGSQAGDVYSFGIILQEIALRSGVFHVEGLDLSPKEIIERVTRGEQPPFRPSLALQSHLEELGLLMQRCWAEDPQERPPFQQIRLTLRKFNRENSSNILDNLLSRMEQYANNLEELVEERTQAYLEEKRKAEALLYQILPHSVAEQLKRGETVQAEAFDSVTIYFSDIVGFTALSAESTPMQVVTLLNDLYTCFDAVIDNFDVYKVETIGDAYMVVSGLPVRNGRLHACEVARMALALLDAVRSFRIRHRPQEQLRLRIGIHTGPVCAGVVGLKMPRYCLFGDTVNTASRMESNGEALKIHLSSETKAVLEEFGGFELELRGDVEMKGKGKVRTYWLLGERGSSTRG

Potency, inactive:
Cc1ccc(C(=O)OC[C@H]2O[C@H](Cl)C[C@H]2OC(=O)c2ccc(C)cc2)cc1
C#CCCCON=C1C[C@@H](O)[C@H](O)[C@H]2[C@@H]3C(=O)N(Cc4ccccc4)C(=O)[C@@H]3CC[C@H]12
COC(=O)C1=C(C(=O)OC)[C@@H]2N(CC=C(C)C)c3ccccc3[C@@]23CCC(=O)N(CCc2ccccn2)C3=N1
CC12C=C(C=Cc3ccc(C(F)(F)F)cc3)C(C)(C1)C(c1ccc(C(F)(F)F)cc1)CC2=O (stereo not drawn)
COC(=O)C1=C(C)N(Cc2ccco2)C(=O)NC1c1ccc(Br)cc1 (stereo not drawn)
CC1=CC[C@@H](COc2ccccc2)O[C@@]2(C1)C(=O)N(Cc1ccc(Br)cc1)c1cccc(Br)c12
Cc1ccccc1Nc1oc(-c2ccccc2)nc1-c1cccs1
COC(=O)[C@H]1[C@@H](c2ccccc2)NC(=O)N(CCc2cc(OC)c(OC)c(OC)c2)[C@@H]1C
CCCCC1=CC2=CC(=O)C(C)(OC(=O)CCc3ccccc3)C(=O)C2=CO1 (stereo not drawn)
COc1ccc2c(c1)C(=O)[C@@H](OC(=O)NCCc1ccc(OC)c(OC)c1)[C@H](c1ccc(OC)c(Br)c1)O2
CC(C)=NO[C@@H](C)CN1CCCc2nc(C)c(C)cc21
CC1=CC[C@@H](COc2ccccc2)O[C@@]2(C1)C(=O)Nc1cccc(Br)c12
CCCCC1=CC2=C(c3ccco3)C(=O)C(C)(OC(=O)c3ccc(OC)cc3)C(=O)C2=CN1C1CCCCC1 (stereo not drawn)
COc1ccc(COC(=O)NN=C2C[C@@H](O)[C@@H](O)[C@@H]3[C@H]4C(=O)N(C5CCCCC5)C(=O)[C@@H]4CC[C@@H]23)cc1
COCOc1ccc(Br)cc1C(=O)C=Cc1ccc2c(c1)OCO2
COc1ccc(-c2ccc3c(n2)CCCN3CC(O)CN2CCCc3nc(C)c(C)cc32)cc1 (stereo not drawn)
CC(CCN1CCCc2nc(C)c(C)cc21)=NOC[C@@H](C)[C@H](OCc1ccccc1)C(C)C
COC(=O)C1=C(C)N(Cc2ccccc2)C(=S)NC1CCc1ccccc1 (stereo not drawn)
